High-throughput results: PubChem BioAssay, National Center for Advancing Translational Sciences (NCATS)
The list is not random: actives were taken first. Their share in the collection is about 0.9%.
TR SRC2 fluor cs – alters Texas Red total fluorescence, flagging assay interference; TRb/SRC2 Texas Red total fluorescence interference; Potency, µM (doses to about 106 µM), inactives show at the top dose fluorescence change, negative = quenching; actives 0.29% (n = 280,000); active = well fitted curve in either direction with a large enough effect; inconclusive = small, poorly fitted or top-dose-only effect
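Flags fluorescent or light-absorbing compounds by total fluorescence, S + 2P, at 555 nm excitation and 632 nm emission. Mixture: 20 nM Texas Red SRC2 peptide, 0.6 uM human TRb LBD, 1 uM T3, 5% DMSO; compound exposure 5 h at ambient temperature.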
BLM inh – inhibitors of human Bloom syndrome helicase BLM; P54132; recombinant BLM DNA unwinding, fluorescence dequenching; Potency, µM (series often up to 56.1 µM), without a hit: top-dose activity change, negative = inhibition, most hits filed as inhibitors; actives 0.2% (n = 350,000); AID 2528;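 also: plate controls were vehicle for no effect and no enzyme for full effect; nearly all actives have a fitted effect of over 35% in size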
TRb-SRC2 inh – inhibitors of human thyroid hormone receptor beta-SRC2 interaction; P10828; TRbeta-SRC2 peptide binding, fluorescence polarization; receptor liganded with 1 µM T3; Potency, µM (titrated, usually from 106 µM), for the others: top-dose activity change, negative = inhibition, usual class: inhibitors; actives 0.065% (n = 280,000); AID 1469;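 also: plate controls were bound peptide for no effect and peptide without receptor for full effect; nearly all actives have a fitted effect of over 50% in size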
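Human TRb LBD (0.6 uM) plus Texas Red-labeled SRC2 peptide (20 nM), 1uM T3, 5% DMSO, 5 hr at ambient temperature. Decreased polarization (555/632 nm) flags inhibition; data normalized to free and bound peptide controls.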
RECQ1 helicase – inhibitors of human RECQ1 DNA helicase. actives 0.54% (n = 240,000). RECQ1 DNA unwinding, red fluorescence kinetic read. P46063. Potency, µM (doses to about 57.3 µM), for inactives: at the highest dose activity, negative = inhibition, usual class: inhibitors;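 also: plate controls were vehicle for no effect and no enzyme for full effect; nearly all actives have a fitted effect of over 30% in size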
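50 nM RECQ1T1 preincubated 15 min with compound in Tris pH 8.0 buffer with MgCl2, DTT, Tween-20 and 2.5 ug/ml poly(dI-dC); started with 200 nM TAMRA/BHQ-2 forked duplex and 2 mM ATP. Unwinding read as fluorescence (525/598 nm), two reads 2 h apart.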
APEX1 inh – APE1 (human) endonuclease inhibition; P27695; recombinant APE1, TAMRA/BHQ-2 abasic DNA cleavage fluorescence; Potency, µM (doses to about 65.8 µM), without a hit: at the highest dose activity change, negative = inhibition, actives largely listed as inhibitors; actives 0.35% (n = 350,000);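 also: plate controls were vehicle for no effect and reference inhibitor for full effect; nearly all actives have a fitted effect of over 55% in size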
Target sequence (P27695 whole entry, looked up): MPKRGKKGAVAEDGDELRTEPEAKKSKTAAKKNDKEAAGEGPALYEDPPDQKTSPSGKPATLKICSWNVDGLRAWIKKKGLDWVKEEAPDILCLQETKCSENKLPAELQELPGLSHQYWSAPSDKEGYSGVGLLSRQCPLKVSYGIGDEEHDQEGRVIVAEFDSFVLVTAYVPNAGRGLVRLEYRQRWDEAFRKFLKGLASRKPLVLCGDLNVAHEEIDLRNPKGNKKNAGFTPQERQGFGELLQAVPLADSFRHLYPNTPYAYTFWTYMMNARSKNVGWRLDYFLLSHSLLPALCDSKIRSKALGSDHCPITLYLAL
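Compound pre-exposure to 0.75 nM APE1, 15 min at ambient temperature. Reaction initiated with 50 nM TAMRA/BHQ-2 THF substrate, read immediately in kinetic mode, 525 nm excitation, 598 nm emission.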
RGS12 GoLoco inh – RGS12 GoLoco-Gai1 interaction inhibition; P63096; Gai1:RGS12 GoLoco peptide FP, rhodamine, 10 min; Potency, µM (top dose mostly 61.6 µM), inactives show at the highest dose activity, negative = inhibition, usual class: inhibitors; actives 0.44% (n = 230,000); active = well fitted inhibition curve with a large enough effect, not every such curve was filed as active; inactive = no such curve, though single readings can be large or run the other way; also: nearly all actives have a fitted effect of over 30% in size
* hit, by the source's call; i = inactive; ? = inconclusive; . = no result shown; [ ] = another dose, or the depositor's remark. Unless noted, calls follow the shape of the dose curve; as a rule, active = well fitted curve in the direction sought with a large enough effect; inconclusive = small, poorly fitted or top-dose-only effect, or another doubt; inactive = no such curve, though single readings can be large; an effect the other way counts as inactive or inconclusive. Unless noted, % is scaled to controls: 0 for no effect and ±100 for the full control effect; potency is read from the fitted curve at half-maximal effect.

SMILES	TR SRC2 fluor cs	BLM inh	TRb-SRC2 inh	RECQ1 helicase	APEX1 inh	RGS12 GoLoco inh
COc1cc(C2CC(=O)N(c3ccc(C)c(Cl)c3)C3=C2C(=O)OC3)cc(OC)c1OC (stereo unspecified)	-28.9%	1.0%	-1.8%	.	.	.
Cc1cc(N=Cc2c(O)ccc3ccccc23)no1	?	-7.2%	50.1µM*	10.0%	3.3%	.
O=C(Nc1cccc(F)c1)N1CC[C@@]2(CCCN(C(=O)c3csnn3)C2)C1	.	2.2%	.	-3.7%	-1.0%	6.2%
COc1cccc2c1C(=O)c1c(O)c3c(c(O)c1C2=O)C[C@@](O)(C(=O)CO)C[C@@H]3O[C@@H]1C[C@H](N)[C@H](O)[C@H](C)O1	44.7µM*[fluorescent]	25.1µM*	25.1µM*	15.8µM*	14.1µM*	11.2µM*
CC[C@]1(O)C[C@@H]2CN(CCc3c([nH]c4ccccc34)[C@@](C(=O)OC)(c3cc4c(cc3OC)N(C)C3[C@]45CCN4CC=C[C@](CC)(C45)[C@@H](OC(C)=O)[C@]3(O)C(=O)OC)C2)C1 (stereo partly specified)	-1.0%	.	1.3%	-14.4%	0.5%	29.5%
Oc1ccccc1C(Sc1nc2ccccc2s1)Sc1nc2ccccc2s1	.	.	.	.	.	-5.2%[14.2 µM]
Cc1ccccc1NC(=O)c1ccc(Cl)c(S(=O)(=O)N2CCCCCC2)c1	0.794µM*[quencher]	-3.1%	?	.	.	.
CC1=C(c2ccc(Cl)cc2)S(=O)(=O)NC1=NCc1ccc(C)cc1	0.1%	2.5%	1.2%	.	.	.
O=[N+]([O-])C(CO)(CO)CO	-5.2%[201 µM]	.	-2.5%[201 µM]	.	.	.
Cc1ccc(CNC(=O)CCCN2C(=O)c3cccnc3Oc3ccc(Cl)cc32)cc1	17.8µM*[quencher]	-0.3%	-9.1%	.	.	.
Cn1cc(/C=C2\SC(=S)N(NC(=O)c3ccccc3Cl)C2=O)c2ccccc21	2.3%	-1.5%	-11.0%	-18.2%	-6.2%	-82.0%
CCOc1ccc(NC(=O)N2CCC(CN3CCC(C)CC3)CC2)cc1	100µM*[quencher]	3.0%	-18.7%	.	.	.
COc1cccc(Nc2ncc3nc(-c4cn(C)c5ccccc45)c(=O)n(CCC#N)c3n2)c1	.	-14.8%	.	3.3%	14.6%	20.4%
ICCc1ccccc1	-1.1%	.	1.2%	1.0%	4.2%	3.16µM*
O=C(c1ccc(=O)oc1)N1CCCc2ccccc21	-16.7%	?	-7.2%	?	31.6µM*	89.7%
CCc1nnc(SCc2cccc(Cl)c2)c2cc3sccc3n12	25.1µM*[quencher]	-6.7%	-15.4%	.	.	.
NS(=O)(=O)c1ccc(N=Nc2ccc[nH]c2=O)cc1	.	.	.	.	.	-27.3%[14.2 µM]
COc1ccc(S(=O)(=O)N2CCN(C(=O)c3cc4c(s3)CCC4)CC2)cc1	.	.	.	.	2.67µM*	.
N#Cc1c(-c2ccc3c(c2)OCO3)no[n+]1[O-]	.	.	.	.	7.2%	.
Cn1c2cc(Br)sc2c2cnn(Cc3ccc(F)cc3F)c(=O)c21	.	.	.	.	-5.8%	.
Clc1cccc(N2CCN(c3nc4ccccc4n4nnnc34)CC2)c1	-0.8%	-3.3%	8.4%	.	.	.
CC[n+]1c(C)sc2sc3ccccc3c21	0.7%	3.0%	1.4%	0.6%	5.3%	11.2µM*
Cn1cnc([N+](=O)[O-])c1Oc1ccccc1	-3.0%	-0.4%	2.9%	-17.8%	-0.4%	9.9%
CC(C)C(=O)N[C@H]1CCCN1C(=O)/C=C\c1ccccc1	-1.0%[11.2 µM]	1.4%[12.4 µM]	1.0%[11.2 µM]	2.2%[11.5 µM]	38.1%[12.4 µM]	.
O=C(NN=C1CCCC1)c1cc(O)cc(O)c1	.	-7.3%	.	.	10.6µM*	.
COc1ccc(C2=CC(=O)C=CC2=O)cc1	-2.1%	-9.5%	-0.3%	2.4%	-4.2%	3.55µM*
COc1ccc(C2c3c(oc4ccccc4c3=O)C(=O)N2c2ccccn2)cc1OC (stereo unspecified)	-2.2%	-2.8%	3.2%	i	-2.0%	6.4%
Nc1nc(-c2ccccc2)c(N=Nc2ccccc2Cl)s1	-1.4%	-12.0%	-0.5%	-15.5%	-7.2%	2.2%
